Experimental data taken from PubChem BioAssay (NCATS).
Results filed as inconclusive are left out. Activity calls are given as the source filed them. The call rests on the fitted dose curve; in most records, active means well fitted curve in the direction sought with a large enough effect; inconclusive means small, poorly fitted or top-dose-only effect, or another doubt; inactive means no such curve, though single readings can be large; an effect the other way counts as inactive or inconclusive.

Legend:
[1] = MCF7 Cancer Cell Toxicity qHTS against the NCATS CANVASS Library (AID 1347369); further: series mostly up to about 46 µM
Outline: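 MCF7, 500 cells/well; cpds 11-pt qHTS; 72 hr, 37C/5% CO2; CellTiterGlo ATP luminescence.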

[2] = qHTS for ATAD5 Antagonist screened against the NCATS CANVASS Library (AID 1347370);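 further: HEK293T cells carrying an ATAD5 luciferase reporter co-treated with 10 µM 5-fluorouridine; series mostly up to about 46 µM; nearly all actives have a fitted effect of over 65% in size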
Outline: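 HEK293T cells with a stably integrated ATAD5-controlled luciferase reporter were exposed to compounds (11-pt) alongside 10 uM 5-fluorouridine as ATAD5 stabilizer for 16hr at 37C. Viability was read by CellTiter-Fluor fluorescence, then ATAD5 by luminescence.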

[3] = J3T Cancer Cell Toxicity qHTS against the NCATS CANVASS Library (AID 1347371)
Outline: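 J3T dog glioma cells (500 cells/well) were exposed to compounds in an 11-point series for 72 hr at 37C, 5% CO2. Cytotoxicity was read as ATP content by CellTiterGlo luminescence.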

[4] = target: Nuclear receptor subfamily 1 group I member 3 (Homo sapiens) (UniProt Q14994); test: qHTS for Constitutive Androstane Receptor (CAR) Antagonist screened against the NCATS CANVASS Library (AID 1347372);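 further: cells stimulated with 50 nM CITCO agonist so inhibition reflects antagonism; series mostly up to about 46 µM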
Outline: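 HepG2-CYP2B6-hCAR double-stable cells plated, 4hr attach; cpd pin-transferred; CITCO 50 nM final; 24hr 37C/5% CO2; CellTiter-Fluor 1hr (fluorescence), then ONE-Glo luminescence.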

[5] = target: Nuclear receptor subfamily 1 group I member 3 (Homo sapiens) (UniProt Q14994); test: qHTS for Constitutive Androstane Receptor (CAR) Agonist screened against the NCATS CANVASS Library (AID 1347373);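 further: every well also contained 1.5 µM PK11195 alongside the test compound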
Outline: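 HepG2 cells stably expressing hCAR and a CYP2B6-2.2kb luciferase reporter were treated for 24hr at 37C with compounds (11-point qHTS) in the presence of 1.5uM PK11195. Reporter activation was read by ONE-Glo luminescence.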

[6] = qHTS for Hypoxia signaling pathway (HIF-1) antagonists against the NCATS CANVASS Library (AID 1347374);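 further: HRE-bla ME-180 cells stimulated with cobalt chloride to stabilize HIF-1alpha; series mostly up to about 38 µM; nearly all actives have a fitted effect of over 60% in size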
Outline: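 HRE-bla ME-180 cells (2,000/well, 0.5% dialyzed FBS) were pre-incubated 5 h, then given an 11-point compound series plus CoCl2 (60 uM solution as added) for 17 h at 37C. CCF4 β-lactamase read (ex 405, em 460/530 nm) after 2 h at RT.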

[7] = qHTS for Hypoxia signaling pathway (HIF-1) agonists against the NCATS CANVASS Library (AID 1347375)
Outline: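 HRE-bla ME-180 cells (beta-lactamase reporter under hypoxia responsive element) in 0.5% dialyzed FBS medium, 5 h at 37C, then compound 17 h, 11-point qHTS series. CCF4-AM FRET substrate 2 h RT; 460/530 nm emission read.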

[8] = 10-beta competent E. coli microbial cell viability qHTS against the NCATS CANVASS Library (AID 1347376); further: series mostly up to about 46 µM
Outline: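 10-beta competent E. coli (0.9 OD culture diluted to 0.2 OD) exposed to compounds in an 11-point qHTS series, incubated overnight at 37C, 5% CO2. Viability read as ATP by BacTiter-Glo luminescence after 20 min at room temperature.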

[9] = DH5-alpha competent E. coli microbial cell viability qHTS against the NCATS CANVASS Library (AID 1347377); details: outcome: dose series up to 46.1 µM unless noted
Outline: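 DH5-alpha E. coli suspension (0.9 OD culture diluted to 0.2 OD) exposed to compounds in an 11-point series, overnight at 37C, 5% CO2. Viability read as ATP by BacTiter-Glo luminescence after 20 min at room temperature.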

[10] = qHTS for H2AX Agonists against the NCATS CANVASS Library (AID 1347378)
Outline: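 CHO-K1 cells were plated overnight at 37C, then exposed to compounds (concentration series, 0.76% DMSO final) for 3 hr at 37C. Lysates received Eu-cryptate anti-pH2AX (S139) and d2 anti-H2AX antibodies; after 24 hr at room temperature, TR-FRET 665/620 nm ratio was read.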

[11] = qHTS for Inflammasome Signaling Inhibitors: IL-1-beta AlphaLISA screen against the NCATS CANVASS Library (AID 1347379);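 further: human THP-1 cells primed with LPS then triggered with ATP; secreted IL-1B measured as AlphaLISA emission at 615 nm; lower signal means less IL-1B release which is the wanted effect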
Outline: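 Human THP-1 cells were pretreated 1 hr at 37 °C with compounds (up to 57.5 uM final), then stimulated with LPS (250 ng/mL final) and ATP (1.25 mM final). Secreted IL-1B was read by AlphaLISA after 16 hr.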

[12] = qHTS for Antimalaria activity screened against the NCATS CANVASS Library (AID 1347380);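 further: Plasmodium falciparum strain Dd2 asexual parasites grown in red blood cells; series mostly up to about 29 µM; nearly all actives have a fitted effect of over 40% in size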
Outline: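 P. falciparum Dd2-infected RBCs (2.5% hematocrit final, 0.3% parasitemia) in Albumax II RPMI were exposed to compounds in an 11-point qHTS series for 72 h at 37C under 5% O2/5% CO2, then lysed with SYBR Green.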

[13] = Inflammasome Signaling qHTS Counterscreen: IL-1-beta AlphaLISA counterscreen against the NCATS CANVASS Library (AID 1347381);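 further: cell-free check with purified IL-1β in medium and no THP-1 cells; series mostly up to about 57 µM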
Outline: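 To flag interference with the AlphaLISA read-out, a known amount of purified IL-1-beta (4 pg) replaced cell supernatant. Detection used anti-IL-1-beta acceptor beads, biotinylated antibody and streptavidin donor beads at room temperature.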

[14] = Cytotoxicity qHTS for assessment of Hepg2 cells membrane integrity screened against the NCATS CANVASS Library (AID 1347387)
Outline: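 HepG2 cells (2000/well) attached overnight at 37C, then received compounds in an 11-point series at 0.59 nM - 46 uM final for 5 hr. LDH release was detected fluorometrically (ex 560/em 590 nm) with CytoTox-ONE reagent after 10 min at room temperature.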

[15] = qHTS for Activators of p53 Stress Response Pathway screened against the NCATS CANVASS Library (AID 1347388)
Outline: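 Beta-lactamase reporter driven by p53 response elements in HCT-116 cells, read as the 460 nm/530 nm emission ratio after CCF4 loading, following 16 h of exposure to an 11-point series. Cell viability was measured in the same wells by CellTiter-Glo luminescence.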

[16] = Secretion counterscreen for inhibitors of the SERCaMP assay screened against the NCATS CANVASS Library (AID 1347390);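 further: light from luciferase secreted into medium read as a measure of general secretion; series mostly up to about 77 µM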
Outline: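 SH-SY5Y cells expressing constitutively secreted GLuc, 1000 cells/well, attached 4 h at 37C, then exposed to compounds (0.001 - 77 uM, 11-pnt series) for 20 h. Coelenterazine added; luminescence read to flag secretory-pathway interferers.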

[17] = qHTS for activators of Nrf2/ARE signaling pathway screened against the NCATS CANVASS Library (AID 1347391); further: nearly all actives have a fitted effect of over 60% in size
Outline: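 ARE-bla HepG2 beta-lactamase reporter cells, 2000 cells/well, were preincubated 5 h, then exposed to compounds (11-point series) for 16 h at 37C. CCF4 fluorescence (ex 405, em 460/530 nm) after 2 h at room temperature.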

[18] = qHTS for activators of dead-cell proteases activity screened against the NCATS CANVASS Library (AID 1347392);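 further: luminescence from protease leaking out of membrane-damaged cells cleaving impermeant substrate; rising signal means more cytotoxicity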
Outline: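 Compounds are pin-transferred onto attached HepG2 cells, giving 11 final concentrations. After 5 h at 37C, AAF-aminoluciferin reagent is added and luminescence is recorded at room temperature.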

[19] = qHTS for inhibitors of ER calcium dysfunction: SERCaMP assay screened against the NCATS CANVASS Library (AID 1347393);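 further: series mostly up to about 77 µM; lower secreted reporter signal means inhibitor of ER calcium depletion; nearly all actives have a fitted effect of over 40% in size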
Outline: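 Thapsigargin-induced ER calcium depletion drives GLuc-SERCaMP secretion from SH-SY5Y cells; compounds given 16 h beforehand were scored by lowered coelenterazine luminescence after 4 h challenge.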

[20] = Vero-766 cells viability qHTS against the NCATS CANVASS Library: Counterscreen for Zika virus inhibition assay (AID 1347394); further: series mostly up to about 46 µM; nearly all actives have a fitted effect of over 60% in size
Outline: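 Uninfected Vero 766 (African green monkey) cells, 1000/well, attached overnight, then exposed 72 h at 37C to compounds (11-point qHTS). Viability read by CellTiter-Glo luminescence; media-only wells served as 100% inhibition.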

[21] = qHTS for inhibitors of Wild type Zika virus screened against the NCATS CANVASS Library (AID 1347396);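 further: ATP luminescence of surviving cells so rescue from viral cell killing; series mostly up to about 46 µM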
Outline: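 Using ATP-based luminescence (CellTiter Glo), this screen scores rescue of Vero 766 cells from wild-type Zika killing at 72 h post-infection. Compounds are tested in a concentration series.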

[22] = Viability qHTS for inhibitors of the SERCaMP assay screened against the NCATS CANVASS Library (AID 1347400); further: series mostly up to about 92 µM; nearly all actives have a fitted effect of over 70% in size
Outline: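 SH-SY5Y-GLuc SERCaMP MJH297-derived cells (1000 cells/well) were pre-incubated 4 h at 37C, then exposed to compounds for 48 h. Viability was read as CellTiter-Glo luminescence; bortezomib served as positive control.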

[23] = Redox Reaction Profiling qHTS: Assay Interference Panel against the NCATS CANVASS Library (AID 1347401)
Outline: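 Cell-free redox surrogate: 5 uM resazurin + 200 uM DTT, 50 mM HEPES pH 7.3/50 mM NaCl; cpds pinned, 11-pt qHTS; Ex525/Em598 read t0 and t=15 min, dark.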

Measured: Potency

Chain of Nuclear receptor subfamily 1 group I member 3 (Homo sapiens) (Q14994 whole entry, looked up): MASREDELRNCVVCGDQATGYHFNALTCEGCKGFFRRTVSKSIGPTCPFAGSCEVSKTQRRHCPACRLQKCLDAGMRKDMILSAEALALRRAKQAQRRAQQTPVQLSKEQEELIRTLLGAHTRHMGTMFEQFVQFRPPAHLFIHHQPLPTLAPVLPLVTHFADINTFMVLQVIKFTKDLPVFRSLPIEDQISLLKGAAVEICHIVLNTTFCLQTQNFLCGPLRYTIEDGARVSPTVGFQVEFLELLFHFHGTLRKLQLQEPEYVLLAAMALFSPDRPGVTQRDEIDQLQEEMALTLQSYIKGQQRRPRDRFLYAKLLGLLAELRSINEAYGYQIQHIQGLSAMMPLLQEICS

O=Cc1ccc2n1C[C@@]1(C[C@H](O)[C@@H](CO)O1)OC2
inactive: all assays above
